PubChem BioAssay AID463218 (Sanford-Burnham Center for Chemical Genomics, 2010)
In all, about 4,400 compounds went through this assay and about 3,700 (84%) were called active.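 How the source made its calls: active means inhibition above about 39% in either of two replicate wells at 20 µM (limit read from the data); inactive means the rest.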 The set was probably picked from earlier hits. Only a sample is shown.

Assay: tim23-1 mutant yeast growth inhibitors, confirmation, luminescence, single concentration (AID 463218);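 further: temperature-sensitive tim23-1 mutant grown at 25 °C; 0% = DMSO wells with yeast and 100% = medium wells without yeast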
Conditions: S. cerevisiae tim23-1 growth, BacTiter-Glo luminescence, 24 h; at 20 µM; stronger effect = higher value
For `COc1cccc(N2C(=O)NC(=O)/C(=C\c3ccc([N+](=O)[O-])s3)C2=O)c1`, the inhibition was 78.3% (active). With `Cc1ccc(-c2nc3ccccc3c(=O)n2-c2ccc(Br)cn2)cc1` the inhibition was 53.6% (active). In the case of `Cc1cc2ccccn2c1C(C[N+](=O)[O-])c1c(F)cccc1Cl` (stereo not drawn), the inhibition is reported as 58.5% (active).
